In PubChem BioAssay (Tox21):
Results filed as inconclusive are left out. Active and inactive are the calls of the source. Unless noted, the call rests on the fitted dose curve; in most records, active means well fitted curve in the direction sought with a large enough effect in the repeat runs; inconclusive means weak or mixed curves; inactive means no such curve, though single readings can be large; an effect the other way counts as inactive or inconclusive.

How the values were obtained:
[1] = target: Aryl hydrocarbon receptor (Homo sapiens) (UniProt P35869); assay: qHTS assay to identify small molecule that activate the aryl hydrocarbon receptor (AhR) signaling pathway (AID 743085);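 further: HG2L7.5c1 human HepG2 liver cells with stably integrated DRE-driven firefly reporter; series mostly up to about 70 µM; nearly all actives have a fitted effect of over 15% in size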
Aryl hydrocarbon receptor (Homo sapiens), sequence (P35869 whole entry, looked up): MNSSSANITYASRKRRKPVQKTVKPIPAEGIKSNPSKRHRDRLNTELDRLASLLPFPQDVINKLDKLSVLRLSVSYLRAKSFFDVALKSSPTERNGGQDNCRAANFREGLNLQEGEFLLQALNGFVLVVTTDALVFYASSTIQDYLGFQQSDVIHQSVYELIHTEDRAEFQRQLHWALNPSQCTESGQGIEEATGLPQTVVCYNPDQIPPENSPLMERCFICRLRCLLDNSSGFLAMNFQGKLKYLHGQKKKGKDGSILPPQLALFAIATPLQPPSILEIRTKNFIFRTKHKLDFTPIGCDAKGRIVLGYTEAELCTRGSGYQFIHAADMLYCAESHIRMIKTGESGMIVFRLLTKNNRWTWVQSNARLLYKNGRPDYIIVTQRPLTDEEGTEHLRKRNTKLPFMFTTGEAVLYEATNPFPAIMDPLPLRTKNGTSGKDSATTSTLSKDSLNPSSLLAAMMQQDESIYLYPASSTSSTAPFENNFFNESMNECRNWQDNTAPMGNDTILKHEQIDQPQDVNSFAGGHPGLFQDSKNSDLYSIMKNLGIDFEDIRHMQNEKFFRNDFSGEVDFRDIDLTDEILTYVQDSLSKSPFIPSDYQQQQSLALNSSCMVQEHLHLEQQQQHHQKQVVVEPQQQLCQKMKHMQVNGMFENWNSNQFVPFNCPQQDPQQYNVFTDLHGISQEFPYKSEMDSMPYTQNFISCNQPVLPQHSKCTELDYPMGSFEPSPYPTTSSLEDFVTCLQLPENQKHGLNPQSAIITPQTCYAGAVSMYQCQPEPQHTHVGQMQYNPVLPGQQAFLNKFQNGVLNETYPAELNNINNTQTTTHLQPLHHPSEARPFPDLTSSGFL
Method in brief: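 24 h compound exposure, 37C, HepG2-derived HG2L7.5c1 cells with DRE-responsive luciferase. Readouts: fluorescence viability, then luminescence at room temperature after 30 min.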

[2] = qHTS assay to identify small molecule that activate the aryl hydrocarbon receptor (AhR) signaling pathway - cell viability counter screen (AID 743086);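 further: HepG2 liver cells carrying the AhR DRE luciferase reporter; series mostly up to about 70 µM; nearly all actives have a fitted effect of over 45% in size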
Method in brief: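 HepG2-AhR-luc (HG2L7.5c1) cells, 4000/well, were preincubated 5 h at 37C, exposed to compound in qHTS format for 24 hr at 37C, then given CellTiter-Fluor for 30 min; viability was read as fluorescence in the reporter wells.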

[3] = target: Peroxisome proliferator-activated receptor gamma (Homo sapiens) (UniProt P37231); assay: qHTS assay to identify small molecule agonists of the peroxisome proliferator-activated receptor gamma (PPARg) signaling pathway (AID 743094; active means well fitted activation curve with a large enough effect in the signal ratio in the repeat runs, not every such curve was filed as active; the % refers to the signal ratio)
Peroxisome proliferator-activated receptor gamma (Homo sapiens), sequence (P37231 whole entry, looked up): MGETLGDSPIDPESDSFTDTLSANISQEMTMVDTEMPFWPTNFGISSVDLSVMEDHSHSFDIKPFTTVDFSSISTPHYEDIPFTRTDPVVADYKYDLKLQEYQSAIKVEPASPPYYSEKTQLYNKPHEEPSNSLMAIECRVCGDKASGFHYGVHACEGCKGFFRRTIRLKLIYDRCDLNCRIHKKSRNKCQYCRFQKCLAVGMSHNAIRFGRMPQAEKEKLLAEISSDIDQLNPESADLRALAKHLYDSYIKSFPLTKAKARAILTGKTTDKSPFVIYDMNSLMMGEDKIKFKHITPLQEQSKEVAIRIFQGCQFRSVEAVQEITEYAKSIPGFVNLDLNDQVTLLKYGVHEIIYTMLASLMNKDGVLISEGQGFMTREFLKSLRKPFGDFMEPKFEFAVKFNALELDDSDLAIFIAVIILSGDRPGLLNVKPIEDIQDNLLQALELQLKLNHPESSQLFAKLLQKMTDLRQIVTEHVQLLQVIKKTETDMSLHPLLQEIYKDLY
Method in brief: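 Cell-based bla reporter, HEK293H background, PPARg-driven UAS. Pre-incubation 5 h, 37C, 5% CO2. Compound 17 h, 37C. Substrate 1 h RT; fluorescence.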

[4] = target: Peroxisome proliferator-activated receptor gamma (Homo sapiens) (UniProt P37231); assay: qHTS assay to identify small molecule antagonists of the peroxisome proliferator-activated receptor gamma (PPARg) signaling pathway (AID 743191; calls by dose curve; further: series mostly up to about 63 µM; nearly all actives have a fitted effect of over 30% in size)
Method in brief: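 GeneBLAzer PPARg UAS-bla HEK293H cells carrying a UAS-driven beta-lactamase reporter were plated at 3000 cells/well, preincubated 5 h at 37C, then given compound for 17 h at 37C; LiveBLAzer B/G FRET substrate was read after 1 h at room temperature.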

[5] = qHTS assay for small molecule agonists of the antioxidant response element (ARE) signaling pathway (AID 743202; active means well fitted activation curve with a large enough effect in the signal ratio in the repeat runs, not every such curve was filed as active; the % refers to the signal ratio)
Method in brief: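 Following a 16 h, 37 C exposure of reporter HepG2 cells (ARE-driven beta-lactamase, 2,000 cells/well) to compounds, FRET substrate was applied for 2 h at room temperature and fluorescence intensity recorded.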

[6] = qHTS assay for small molecule agonists of the antioxidant response element (ARE) signaling pathway - cell viability counter screen (AID 743203; calls by dose curve; further: nearly all actives have a fitted effect of over 55% in size)
Method in brief: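 Measured in the same wells as the beta-lactamase ARE reporter, this read-out is CellTiter-Glo luminescence from HepG2 ARE-bla cells given compounds for 16 hrs.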

[7] = qHTS assay for small molecule activators of the heat shock response signaling pathway - cell viability counter screen (AID 743209); further: nearly all actives have a fitted effect of over 50% in size
Method in brief: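 Same-well multiplex: after 2.5 h room-temperature incubation with LiveBLAzer B/G substrate and fluorescence reading, CellTiter-Glo reagent was added to HSE-bla HeLa cells that had received compound for 5 h at 37 C; luminescence read after 30 min.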

[8] = qHTS assay for small molecule activators of the heat shock response signaling pathway (AID 743210; active means well fitted activation curve with a large enough effect in the signal ratio in the repeat runs, with a control signal flat, not every such curve was filed as active; the % refers to the signal ratio; further: series mostly up to about 63 µM)
Method in brief: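 Heat shock element–beta-lactamase HeLa reporter cells; qHTS with compounds for 5 h at 37 C; detection by FRET substrate fluorescence after 2.5 h at RT.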

[9] = qHTS assay to identify small molecule agonists of the peroxisome proliferator-activated receptor delta (PPARd) signaling pathway - cell viability counter screen (AID 743211); further: nearly all actives have a fitted effect of over 55% in size
Method in brief: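 Luminescent ATP viability assay (CellTiter-Glo, 30 min RT) in UAS-bla HEK293H cells carrying the PPAR delta reporter construct, 3000 cells/well, after a 17 h compound treatment at 37 C.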

[10] = target: Peroxisome proliferator-activated receptor delta (Homo sapiens) (UniProt Q03181); assay: qHTS assay to identify small molecule agonists of the peroxisome proliferator-activated receptor delta (PPARd) signaling pathway (AID 743212; calls by dose curve)
Peroxisome proliferator-activated receptor delta (Homo sapiens), sequence (Q03181 whole entry, looked up): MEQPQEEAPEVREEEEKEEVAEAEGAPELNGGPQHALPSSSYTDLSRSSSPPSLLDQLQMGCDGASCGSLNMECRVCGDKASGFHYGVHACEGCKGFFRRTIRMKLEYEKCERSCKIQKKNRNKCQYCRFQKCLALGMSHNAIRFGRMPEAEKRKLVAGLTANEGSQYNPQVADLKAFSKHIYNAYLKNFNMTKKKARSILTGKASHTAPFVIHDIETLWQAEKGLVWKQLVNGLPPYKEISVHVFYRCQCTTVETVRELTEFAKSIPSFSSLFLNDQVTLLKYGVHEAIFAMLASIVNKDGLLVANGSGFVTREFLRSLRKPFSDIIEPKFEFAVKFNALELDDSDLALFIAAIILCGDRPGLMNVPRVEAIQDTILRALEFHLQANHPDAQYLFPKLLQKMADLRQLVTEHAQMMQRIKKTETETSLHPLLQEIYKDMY
Method in brief: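 Beta-lactamase reporter read by fluorescence (LiveBLAzer B/G FRET, 2 h, room temperature). Test agents, in DMSO, incubated at 37 C with PPARd-bla HEK293H cells.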

[11] = qHTS assay to identify small molecule antagonists of the peroxisome proliferator-activated receptor delta (PPARd) signaling pathway - cell viability counter screen (AID 743213); further: nearly all actives have a fitted effect of over 50% in size
Method in brief: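 Cytotoxicity counter screen: CellTiter-Glo luminescence read 30 min after addition, in the same wells as the reporter assay. There, PPARd UAS-bla HEK293H cells (3000/well) were treated 17 h at 37 C with compound and 300 nM L165041.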

[12] = target: Peroxisome proliferator-activated receptor delta (Homo sapiens) (UniProt Q03181); assay: qHTS assay to identify small molecule antagonists of the peroxisome proliferator-activated receptor delta (PPARd) signaling pathway (AID 743215; active means well fitted inhibition curve with a large enough effect in the signal ratio in the repeat runs, not every such curve was filed as active; the % refers to the signal ratio;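 further: cells stimulated with agonist L165041 at 300 nM final during compound exposure; series mostly up to about 62 µM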)
Method in brief: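 Fluorescence from cleaved LiveBLAzer B/G FRET substrate (2 h, room temperature) reports PPARd-driven beta-lactamase in HEK293H UAS-bla cells. Cells had been treated 17 h at 37 C with compound plus 300 nM final L165041.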

[13] = qHTS assay to identify small molecule agonists of the farnesoid-X-receptor (FXR) signaling pathway - cell viability counter screen (AID 743218); further: nearly all actives have a fitted effect of over 45% in size
Method in brief: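 Readout: CellTiter-Glo luminescence, 30 min RT, multiplexed after the FXR-bla FRET reading. HEK 293T FXR-UAS-bla cells received compound 5 h post-plating and were incubated 16 h at 37 C.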

[14] = qHTS assay to identify small molecule antagonists of the farnesoid-X-receptor (FXR) signaling pathway - cell viability counter screen (AID 743221; active means well fitted cell-killing curve with a large enough effect in the repeat runs, not every such curve was filed as active; further: nearly all actives have a fitted effect of over 50% in size)
Method in brief: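 In GeneBLAzer FXR-UAS-bla HEK 293T cells stimulated with 50 uM chenodeoxycholic acid (final), compounds acted for 16 h at 37 C. Viability was assessed afterwards by CellTiter-Glo luminescence.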

[15] = target: Vitamin D3 receptor (Homo sapiens) (UniProt P11473); assay: qHTS assay to identify small molecule agonists of the vitamin D receptor (VDR) signaling pathway (AID 743222; calls by dose curve)
Vitamin D3 receptor (Homo sapiens), sequence (P11473 whole entry, looked up): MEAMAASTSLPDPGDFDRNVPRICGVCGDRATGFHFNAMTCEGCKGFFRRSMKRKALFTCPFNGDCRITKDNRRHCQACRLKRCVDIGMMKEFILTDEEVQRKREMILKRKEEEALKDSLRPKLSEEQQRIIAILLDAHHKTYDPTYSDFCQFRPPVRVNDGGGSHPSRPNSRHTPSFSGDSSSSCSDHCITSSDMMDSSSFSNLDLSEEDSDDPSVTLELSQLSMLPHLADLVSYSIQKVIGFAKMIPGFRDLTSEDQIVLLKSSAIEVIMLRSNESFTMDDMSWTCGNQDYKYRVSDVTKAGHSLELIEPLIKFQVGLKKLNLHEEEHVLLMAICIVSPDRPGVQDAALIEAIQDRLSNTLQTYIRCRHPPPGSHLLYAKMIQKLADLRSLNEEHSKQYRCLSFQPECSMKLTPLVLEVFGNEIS
Method in brief: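 Following 4 h attachment at 37C, VDR-bla cells (2,000 per well) received DMSO-dissolved compounds or controls. After 16 h incubation, LiveBLAzer B/G FRET substrate was added and fluorescence read 2 h later at room temperature.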

[16] = target: Vitamin D3 receptor (Homo sapiens) (UniProt P11473); assay: qHTS assay to identify small molecule antagonists of the vitamin D receptor (VDR) signaling pathway (AID 743223; active means well fitted inhibition curve with a large enough effect in the signal ratio in the repeat runs, not every such curve was filed as active; the % refers to the signal ratio)
Method in brief: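 Agonist 1alpha,25-dihydroxyvitamin D3 (3 nM in well) was added with each compound to VDR-bla cells preincubated 4 h. Cells stood 16 h at 37C, then FRET substrate 2 h at room temperature; fluorescence intensity recorded.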

[17] = qHTS assay to identify small molecule agonists of the vitamin D receptor (VDR) signaling pathway - cell viability counter screen (AID 743224); further: series mostly up to about 63 µM; nearly all actives have a fitted effect of over 50% in size
Method in brief: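 In parallel with the bla FRET readout, cytotoxicity toward VDR-bla cells after 16 h compound exposure was assessed by CellTiter-Glo, with luminescence recorded after a 30 min room-temperature incubation.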

[18] = qHTS assay to identify small molecule antagonists of the peroxisome proliferator-activated receptor gamma (PPARg) signaling pathway - cell viability counter screen (AID 743194); further: nearly all actives have a fitted effect of over 55% in size
Method in brief: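 PPARg-UAS-bla HEK293H cells were plated, rested 5 h at 37 C, then treated with compounds plus rosiglitazone (50 nM final) for 17 h at 37 C; viability was then read by CellTiter-Glo luminescence after 30 min at room temperature.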

[19] = target: Bile acid receptor (Homo sapiens) (UniProt Q96RI1); assay: qHTS assay to identify small molecule antagonists of the farnesoid-X-receptor (FXR) signaling pathway (AID 743217; active means well fitted inhibition curve with a large enough effect in the signal ratio in the repeat runs, not every such curve was filed as active; the % refers to the signal ratio)
Bile acid receptor (Homo sapiens), sequence (Q96RI1 whole entry, looked up): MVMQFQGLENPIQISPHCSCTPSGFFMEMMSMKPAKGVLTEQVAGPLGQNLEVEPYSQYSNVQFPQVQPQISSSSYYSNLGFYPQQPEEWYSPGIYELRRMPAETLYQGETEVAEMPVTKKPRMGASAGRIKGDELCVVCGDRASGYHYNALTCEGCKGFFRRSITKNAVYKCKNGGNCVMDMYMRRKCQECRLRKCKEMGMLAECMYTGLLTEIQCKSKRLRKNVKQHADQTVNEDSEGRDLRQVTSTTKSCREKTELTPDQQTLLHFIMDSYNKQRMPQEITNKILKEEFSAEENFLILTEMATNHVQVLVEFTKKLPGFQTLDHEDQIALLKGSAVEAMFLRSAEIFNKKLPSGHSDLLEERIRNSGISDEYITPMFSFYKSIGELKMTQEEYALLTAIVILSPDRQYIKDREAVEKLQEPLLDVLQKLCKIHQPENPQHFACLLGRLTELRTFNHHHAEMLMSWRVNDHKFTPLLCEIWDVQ
Method in brief: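 FRET fluorescence after 2 h room-temperature LiveBLAzer loading gives the readout. Prior step: FXR-bla HEK 293T cells, seeded and incubated 5 h, received test compounds plus 50 uM final CDCA for 16 h at 37 °C.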

[20] = target: Bile acid receptor (Homo sapiens) (UniProt Q96RI1); assay: qHTS assay to identify small molecule agonists of the farnesoid-X-receptor (FXR) signaling pathway (AID 743220; active means well fitted activation curve with a large enough effect in the signal ratio in the repeat runs, not every such curve was filed as active; the % refers to the signal ratio)
Method in brief: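 FXR-UAS-bla HEK 293T cells carrying a UAS-driven beta-lactamase reporter were plated for 5 h at 37C/5% CO2, then exposed to DMSO-dissolved Tox21 10K compounds for 16 h at 37C. A LiveBLAzer B/G FRET substrate was loaded for 2 h at room temperature before fluorescence reading.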

Measured: Potency

CC(C)(Sc1cc(C(C)(C)C)c(O)c(C(C)(C)C)c1)Sc1cc(C(C)(C)C)c(O)c(C(C)(C)C)c1
not listed: [18] | [19] | [20]
inactive: all other assays above

CCCCCCCCCCCCCCCC(=O)OC
not listed: [7] | [8] | [15]
inactive: all other assays above

Cc1ccccc1OCC(=O)O
not listed: [4] | [16]
inactive: all other assays above

CC(=O)c1c(C)cc(C(C)(C)C)cc1C
not listed: [5] | [7] | [16] | [19] | [20]
inactive: all other assays above

CCCC(=O)C(CC)Sc1ccoc1C (configuration not stated)
not listed: [10] | [12] | [15] | [16] | [18] | [19] | [20]
inactive: all other assays above

O=c1[nH]c(=O)c2cn[nH]c2[nH]1
not listed: [7] | [9] | [14] | [16] | [19] | [20]
inactive: all other assays above

COC(=O)/C=C(\C)CCC=C(C)C
not listed: [5] | [14] | [17] | [18] | [19] | [20]
inactive: all other assays above

C=CC(=O)OCCOCCOCC
inactive: [1] | [2] | [3] | [4] | [18] | [6] | [9] | [11] | [13] | [14] | [17]

Cc1ccc(NC(N)=O)cc1
not listed: [4] | [11] | [15] | [19] | [20]
inactive: all other assays above

CCC(C)SSC(C)CC (configuration not stated)
not listed: [4] | [5] | [8] | [10] | [12] | [15] | [19] | [20]
inactive: all other assays above

NS(=O)(=O)c1cc2c(cc1C(F)(F)F)NCNS2(=O)=O
not listed: [4] | [5] | [7] | [9] | [13] | [20]
inactive: all other assays above

CNC(C)=O
not listed: [4] | [9] | [19] | [20]
inactive: all other assays above

O=C(OOC(=O)c1ccccc1)c1ccccc1
not listed: [4] | [8] | [15] | [16] | [17] | [19] | [20]
inactive: all other assays above

CCCCC(CC)COC(=O)CC#N (configuration not stated)
not listed: [4] | [10] | [12] | [14] | [18]
inactive: all other assays above

COc1cc(NS(=O)(=O)c2ccc(N)cc2)ncn1
not listed: [4] | [8] | [15] | [16] | [17] | [19] | [20]
inactive: all other assays above

CCCCCCC(=O)c1ccccc1
not listed: [4] | [7] | [13] | [15] | [16]
inactive: all other assays above

O=C[C@@H](O)[C@H](O)[C@H](O)CO
not listed: [4] | [15] | [16] | [19] | [20]
inactive: all other assays above

Cc1ccc(N)nc1
not listed: [4] | [7] | [10] | [14] | [15] | [16]
inactive: all other assays above

CCCCCC(=O)CC
not listed: [4] | [7] | [12]
inactive: all other assays above

CC(CN1CC(=O)NC(=O)C1)N1CC(=O)NC(=O)C1 (configuration not stated)
not listed: [4] | [5] | [14] | [16] | [19] | [20]
inactive: all other assays above

CCCCOCCCC
not listed: [4] | [10] | [12] | [19] | [20]
inactive: all other assays above

CCCC[O][Al]([O]CCCC)[O]CCCC
not listed: [4] | [6] | [12] | [14] | [16]
inactive: all other assays above

CCOCCOCCOC(C)=O
not listed: [4] | [8] | [16]
inactive: all other assays above

CC(C)(C)C(=O)NCCCC(=O)O
not listed: [4] | [8] | [14] | [15] | [19] | [20]
inactive: all other assays above

c1coc(Cn2cccc2)c1
inactive: [1] | [2] | [3] | [18] | [6] | [11] | [19] | [13] | [20] | [14] | [17]

CCCCNCC
not listed: [4] | [7] | [8] | [15] | [16] | [19] | [20]
inactive: all other assays above
